Assay outcomes (PubChem BioAssay)
Compounds with a hit are over-represented: about 27% of the library has one in this group of screens.
CYP2C9 activ: human CYP2C9 activators, primary screen, biochemical, luminescence. recombinant CYP2C9, luciferin-H conversion; stronger effect = higher value; factor 1 = untreated enzyme, 0 = blocked. activation factor at 5 µM. actives 1.4% (n = 96,000);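 active = activation factor of 2 or more for CYP2C9 at a 5 µM dose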
CYP2C19 act: human CYP2C19 activators, primary screen, biochemical, luminescence; 96,000 tested, under 10 active; activation factor at 5 µM; Cytochrome P450 2C19 (Homo sapiens), P33261; recombinant CYP2C19, luciferin-H EGE luminescence; stronger effect = higher value; 0 = fully inhibited enzyme, 1 = untreated enzyme;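 active = activation factor of at least 2 at 5 µM in the primary screen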
Target sequence (P33261 whole entry, looked up): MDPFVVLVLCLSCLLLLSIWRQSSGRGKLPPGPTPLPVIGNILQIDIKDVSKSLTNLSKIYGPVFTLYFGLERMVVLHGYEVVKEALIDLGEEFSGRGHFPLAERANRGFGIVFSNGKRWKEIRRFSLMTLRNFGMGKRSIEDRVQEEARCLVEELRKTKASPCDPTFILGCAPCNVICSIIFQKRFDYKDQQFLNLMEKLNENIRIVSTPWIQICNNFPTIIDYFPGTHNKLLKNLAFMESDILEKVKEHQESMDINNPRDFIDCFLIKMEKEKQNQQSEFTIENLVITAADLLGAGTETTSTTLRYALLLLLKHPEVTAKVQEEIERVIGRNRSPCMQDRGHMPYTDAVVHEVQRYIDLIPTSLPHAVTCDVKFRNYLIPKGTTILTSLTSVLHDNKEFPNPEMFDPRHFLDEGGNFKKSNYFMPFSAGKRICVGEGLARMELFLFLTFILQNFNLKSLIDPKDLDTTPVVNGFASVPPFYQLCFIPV
Cav3 T inh: Cav3.2 calcium influx blockers – cell-based, Fluo-4 calcium fluorescence, FDSS, MLSMR library, primary screen. Voltage-dependent T-type calcium channel subunit alpha-1H (Homo sapiens), O95180. Cav3.2-expressing cells; stronger effect = lower value. B-score at 10 µM. actives 4% (n = 100,000);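 active = single-dose well whose peak fluorescence ratio is a statistical outlier from its plate by either plate-standardised score or position-corrected B-score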
CYP2C9 inh: blockers of cytochrome P450 2C9 activity – biochemical, luminescence, ADME assay, primary screen; inhibition, % at 5 µM; actives 20% (n = 96,000); CYP2C9 Supersomes, luciferin-H conversion; P11712;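 active = blocking of liver enzyme CYP2C9 beyond about 50% at 5 µM, limit read from the data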
CYP2C19 inhib: blockers of cytochrome P450 2C19 activity – biochemical, luminescence, ADME assay, primary screen; CYP2C19 Supersomes, luciferin-H EGE luminescence, 30 min; inhibition, % at 5 µM; actives 21% (n = 96,000); AID 778, 2007;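 active = CYP2C19 inhibition above a set limit at 5 µM in the primary screen, cut at about 50% in these data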
Each line names hits and unclear results; the compound was inactive in the other large screens.

CCCOc1ccc(/C=N/NC(=O)c2ccc(Cn3cc([N+](=O)[O-])cn3)o2)cc1	none (no result: Cav3 T inh)
O=C(CCn1c(=O)c2sccc2n(CC(=O)OCc2ccccc2)c1=O)NCc1ccccc1	CYP2C9 inh 62
COC(=O)Nc1ccc(S(=O)(=O)NCCO)cc1	none
COc1cc2c(cc1OC)C(c1cccs1)N(C(=O)C(C)C)CC2 (centres undefined)	CYP2C19 inhib 63
CCOC(=O)c1[nH]c2ccc(Br)cc2c1NC(=O)CCN1CCC(C)CC1	CYP2C19 inhib 58
Cc1cc(Cl)c(S(=O)(=O)N2CCCCCC2)cc1OCC(=O)NC1CCCCC1	Cav3 T inh -4.2, CYP2C9 inh 89, CYP2C19 inhib 90
C=CCc1cccc2cc(C(=O)N3CCN(C(=O)c4ccco4)CC3)c(=O)oc12	CYP2C9 activ 2.3
COc1ccc(-c2nc(C#N)c(NCc3cccnc3)o2)cc1OC	CYP2C9 inh 51
CCCCS(=O)CC(COCc1ccccc1)OC(=O)CSc1nc(C)cc(C)n1 (centres undefined)	none
CC(=O)n1cc([C@H]2C=C(C(=O)N3CCN(Cc4ccccc4)CC3)O[C@@H](OCc3ccc(CO)cc3)C2)c2ccccc21	none (no result: CYP2C9 activ, CYP2C19 act, CYP2C9 inh, CYP2C19 inhib)
CC1CCc2sc3c(c2C1)c1ncnn1c(=O)n3CC(=O)c1ccc(Br)cc1 (centres undefined)	none (no result: CYP2C9 activ, CYP2C19 act, CYP2C9 inh, CYP2C19 inhib)
CCOc1ccc2[nH]c(=O)c(CN(Cc3cccs3)Cc3nnnn3C(C)(C)C)cc2c1	none
CSc1ccc(/C=N/NC(=O)c2cccc(O)c2)cc1	none
CCOc1ccc(C(=O)Nc2nnn(CC)n2)cc1	none
O=C(Nc1ccc2c(c1)OCCO2)c1ccc(Br)o1	none
COCCCN(C(C)=O)c1nc(-c2ccc(OC)cc2)cs1	none (no result: Cav3 T inh)
Cc1cc(=O)oc(C)c1C(=O)NCC1COc2ccccc2O1 (centres undefined)	CYP2C9 inh 54.7
Cc1nc2c(c(=O)n1CCC1=CCCCC1)c1nc3ccccc3nc1n2/N=C/c1ccccc1	none (no result: Cav3 T inh)
O=c1[nH]c(/C(=N\O)c2ccccc2)no1	none
O=Nc1c(O)n(Cc2ccc(Cl)c(Cl)c2)c2ccccc12	CYP2C9 inh 62, CYP2C19 inhib 51
N#Cc1nc(COc2ccccc2F)oc1NCc1ccc(F)cc1	CYP2C9 inh 72, CYP2C19 inhib 55
CCOC(=O)CNC(=O)CSc1nc2cccnc2n1C1CCCCC1	none
COc1ccc(NC(=O)COC(=O)c2ccc(Br)o2)cc1OC	none
Nc1c(N2CCCCC2)c(=O)[nH]c(=O)n1-c1ccccc1	CYP2C19 inhib 54.8
Oc1c(Cl)cc(Cl)cc1C=Nc1ccc2c(c1)OCCO2	Cav3 T inh -9
CCCCn1c(N2CCC(Cc3ccccc3)CC2)nc2c1c(=O)[nH]c(=O)n2C	CYP2C19 inhib 65.6 (no result: Cav3 T inh)
O=C(NCCC1=CCCCC1)C1CCCN(S(=O)(=O)c2cccc3cccnc23)C1 (centres undefined)	CYP2C9 activ 3.9, CYP2C19 inhib 73
CCOC(=O)c1c(Nc2nc(C)c(C(=O)NC)s2)sc(C)c1C	CYP2C9 inh 64.8
C=C(C)CSc1nc2c(c(=O)[nH]c(=O)n2C)n1CCC(C)C	CYP2C9 inh 70
COc1cc(C(c2nnnn2C(C)(C)C)N2CCN(C)CC2)cc(OC)c1OC (centres undefined)	none
C[C@]12CC[C@@H]3c4ccc(O)cc4CC[C@H]3[C@@H]1CC[C@@H]2OC(=O)CCC(=O)O	none (no result: CYP2C9 activ, CYP2C19 act, CYP2C9 inh, CYP2C19 inhib)
COc1cc2nc(-c3cccs3)oc(=O)c2cc1OC	none (no result: CYP2C9 activ, CYP2C19 act, CYP2C9 inh, CYP2C19 inhib)
O=C(Nc1ccncc1)C1CCCN(S(=O)(=O)c2cccc3cccnc23)C1 (centres undefined)	CYP2C9 inh 94.2, CYP2C19 inhib 98.7
Nc1cc(=O)[nH]c(SCC(=O)NCC2CCCO2)n1 (centres undefined)	none
Cc1ccc2c(CSc3nnc(C4CC4)n3N)cc(=O)oc2c1C	none (no result: Cav3 T inh)
CCc1ccc(CC2S/C(=C(\C#N)C(C)=O)NC2=O)cc1 (centres undefined)	CYP2C9 inh 78
CCOC(=O)c1cccc(Nc2nc(-c3cccnc3)nc3ccccc23)c1	CYP2C9 inh 88, CYP2C19 inhib 74 (no result: Cav3 T inh)
CC1(C)CC(=O)C2=C(C1)c1c(ccc3ccccc13)NC2c1ccco1 (centres undefined)	none
N#C/C(=C1/CCCCCN1)c1nc2ccccc2s1	none (no result: Cav3 T inh)
O=c1oc2cc(O)ccc2c2c1CCCC2	CYP2C9 activ 2.6
CCCn1c(CNS(=O)(=O)c2ccc(C)cc2)nc2ccccc21	none
CCOC(=O)C(C)Oc1cccc2c(=O)n(CC(=O)N3CCN(C(=O)OCC)CC3)ccc12 (centres undefined)	none
NNC(=O)c1cccc(COc2cccc(Br)c2)c1	CYP2C9 inh 68.4, CYP2C19 inhib 98.4
O[C@@H](CNC[C@H](O)c1ccccc1)c1ccccc1	none (no result: CYP2C9 activ, CYP2C19 act, CYP2C9 inh, CYP2C19 inhib)
COc1ccc(OCc2nn3c(-c4ccccn4)nnc3s2)cc1	none
CCC(=O)Nc1cccc(NC(=O)c2ccc(C)c([N+](=O)[O-])c2)c1	none
CCOC(=O)N1CCN(C(=O)CN(C2CCCCC2)S(=O)(=O)c2ccc(F)cc2)CC1	none
Cc1cc(OCC(=O)Nn2cnnc2)c(C)cc1Br	CYP2C9 inh 90, CYP2C19 inhib 99
Cc1ccc(C)c(NC(=O)c2ccccc2O)c1	CYP2C9 inh 51.4
Cc1c(Cl)cccc1NC(=S)NNc1ncc(C(F)(F)F)cc1Cl	CYP2C9 activ 2.2, CYP2C19 inhib 91
O=C(CN(Cc1ccccc1Cl)C(=O)c1ccc(CN2CCOCC2)o1)NCc1ccccc1	none
Cc1cc(C)n2c(Nc3ccc4c(c3)OCCO4)c(-c3ccco3)nc2n1	CYP2C9 inh 61.7 (no result: Cav3 T inh)
COC(=O)CC1c2ccccc2S(=O)(=O)N1Cc1ccccc1 (centres undefined)	none (no result: CYP2C9 activ, CYP2C19 act, CYP2C9 inh, CYP2C19 inhib)
CCOc1ccc(N2C(=O)/C(=C/c3cc(OC)c(OC)c(OC)c3)N(CC(=O)OC)C2=S)cc1	CYP2C19 inhib 54
CC1(N2CCOCC2)CC2(O)C(=[N+]1[O-])CCc1c2no[n+]1[O-] (centres undefined)	none
CS(=O)(=O)Nc1ccc(C(=O)NCc2ccc3c(c2)OCO3)cc1	none
Cc1nnc(NC(=O)COc2ccccc2)s1	none
Cc1oc(C(=O)O)cc1COc1ccc2c3c(c(=O)oc2c1C)CCC3	none
O=C(CSc1nnc(-c2ccc(Br)cc2)o1)Nc1cccc2ccccc12	CYP2C9 inh 74, CYP2C19 inhib 70
CCN1C(=O)c2cccc3c(S(=O)(=O)Nc4ccc(OC)cc4OC)ccc1c23	CYP2C9 inh 95.7, CYP2C19 inhib 77.9 (no result: Cav3 T inh)
Cc1onc(-c2c(F)cccc2Cl)c1C(=O)Nc1sc2c(c1C(N)=O)CCC2	CYP2C9 inh 74
CC(N=C(NC#N)Nc1ccncc1)C(C)(C)C (centres undefined)	none (no result: CYP2C9 activ, CYP2C19 act, CYP2C9 inh, CYP2C19 inhib)
